A selection follows.
aSyn UTR act: Activators working through SNCA 5'UTR binding (MLPCN) | alpha-synuclein 5'UTR reporter, activators screen | activity score, % (tested at 7.5 µM), hits read low | 7.1% of 300,000 active | AID 1814; in the data active = activity score below about -60%
* hit, by the source's call.

`S=C(Nc1ccc(Cl)cc1)NC1CCCCC1` gave aSyn UTR act -73.3*.
O=C1NCCc2c1[nH]c1ccc([N+](=O)[O-])cc21 was read as aSyn UTR act 70.1.
Screening Cc1ccc(C)c(OCc2nc3ccccc3[nH]2)c1 returned aSyn UTR act -112.6*.
`COc1ccccc1C(=O)NNC(=O)c1ccc(F)cc1` gave aSyn UTR act -92.4*.
`Clc1ccccc1/C=N/NC1=Nc2cccc3cccc1c23` gave aSyn UTR act -229.6*.
Screening S=C(Nc1ccc(Cl)c(Cl)c1)NC1CCCCC1 returned aSyn UTR act -74.8*.
O=C(/C=C/c1c(F)cccc1Cl)N1CCc2ccccc2C1 was read as aSyn UTR act -85.1*.
For Cc1ccc(NC(=O)c2sc(N)nc2C)cc1 the results were aSyn UTR act -185.4*.
`[O-]/C(=C(\C(=S)Nc1ccccc1F)[n+]1ccccc1)c1ccc(-c2ccccc2)cc1` gave aSyn UTR act -71.5*.
COCCCN(C(C)=O)c1nc(-c2ccccc2)cs1 was read as aSyn UTR act -145.9*.
`N#CC1=C(N)Oc2cc(N)ccc2C1c1cccc(F)c1` (stereo not drawn) gave aSyn UTR act -137.5*.
Screening CCCC(=O)Nc1nc2c(s1)COc1ccccc1-2 returned aSyn UTR act -134.3*.
Screening Cc1cccc(-c2nc3cc([N+](=O)[O-])ccc3o2)c1 returned aSyn UTR act -129.6*.
Screening O=C(CSCC(=O)N1CCOCC1)Nc1nc(-c2ccc3c(c2)OCO3)cs1 returned aSyn UTR act -131.1*.
For Cc1nc(-c2ccc(Cl)cc2)sc1C1(C)CC(c2ccccc2)=NO1 (stereo not drawn) the results were aSyn UTR act -134.2*.
Screening O=c1cc(-c2ccccc2)[nH]c2nc3ccccc3n12 returned aSyn UTR act -88.7*.
Cc1ccc(Nc2n[nH]c(C)c2[N+](=O)[O-])cc1C was read as aSyn UTR act -164.5*.
COc1cc(C2=NOC(C(=O)NCc3ccc(F)cc3)C2)cc(OC)c1OC (stereo not drawn) was read as aSyn UTR act 77.1.
COc1cccc(-c2nc(-c3ccc4c(c3)NC(=O)CO4)cs2)c1 was read as aSyn UTR act -197.1*.
For CC(=O)Oc1ccc2cc(-c3nc4ccccc4n3C)c(=O)oc2c1 the results were aSyn UTR act -225.7*.
Screening Cc1ccc(OCCn2cnc3ccccc3c2=O)c([N+](=O)[O-])c1 returned aSyn UTR act -157.0*.
Cc1ccc(C(C)C)c(OCC(=O)Nc2ccc3c(c2)nc(CCN2CCCCC2)n3C)c1 was read as aSyn UTR act 110.3.
For CCC(=O)Nc1ccc(NC(=O)c2ccccn2)cn1 the results were aSyn UTR act -87.8*.
`Oc1ccccc1-c1cc(-c2ccc(F)cc2)n[nH]1` gave aSyn UTR act -127.6*.
O=c1c(Cl)c(N/N=C/c2ccc(Cl)cc2)cnn1-c1ccccc1 was read as aSyn UTR act -85.0*.
Screening C/C(=N\NC(=O)c1ccco1)c1ccc(NC(=O)c2ccccc2)cc1 returned aSyn UTR act -126.4*.
CC(NC(=O)Nc1ccc2c(c1)OCO2)C1CCCO1 (stereo not drawn) was read as aSyn UTR act -112.4*.
`COc1ccc(/C=N/Nc2ccccn2)cc1O` gave aSyn UTR act -144.9*.
For Cc1ccc(-c2csc(N=C(N)N)n2)cc1 the results were aSyn UTR act -116.1*.
Screening O=[N+]([O-])c1ccccc1-c1cc(-c2ccccc2O)n[nH]1 returned aSyn UTR act -256.5*.
For CCC(C)NC(=O)c1cc(Sc2nnc(C)s2)nc2ccccc12 (stereo not drawn) the results were aSyn UTR act -66.6*.
For O=C(Nc1ccc2c(c1)oc1ccccc12)c1ccncc1 the results were aSyn UTR act -207.4*.
`COc1ccc(OC)c2nc(-c3cccnc3)ccc12` gave aSyn UTR act -67.4*.
For CC(C)c1ccc(/C=C/C2=NNC(=O)CC2)cc1 the results were aSyn UTR act 87.4.
For c1ccc(-c2csc(NC3CCCCC3)n2)cc1 the results were aSyn UTR act -91.9*.
For O=C(COC(=O)c1cccs1)Nc1nc(-c2ccccc2)cs1 the results were aSyn UTR act -90.4*.
CC(C)Oc1cccc(C(=O)C2CCCN(C(=O)CCc3cnn(C)c3)C2)c1 (stereo not drawn) was read as aSyn UTR act -77.0*.
For Cn1ccsc1=NC(=O)c1ccc([N+](=O)[O-])o1 the results were aSyn UTR act -160.8*.
Screening Cc1cc2ncc(S(C)(=O)=O)c(N)n2n1 returned aSyn UTR act 59.7.
Screening Cc1ccc(-c2csc(NC(=O)c3ccco3)n2)cc1C returned aSyn UTR act -208.8*.
`O=C(Nc1cnc2ccccc2c1)C1COc2ccccc2O1` (stereo not drawn) gave aSyn UTR act -167.5*.
COc1ccc(NC(=O)c2cc3sccc3n2Cc2ccc(F)cc2)cc1OC was read as aSyn UTR act -75.8*.
For Nc1nnc(SCc2cn3cc(Cl)ccc3n2)s1 the results were aSyn UTR act -96.6*.
COc1ccc(C2N=C(c3ccccc3)NO2)cc1OC (stereo not drawn) was read as aSyn UTR act -141.5*.
